Assay results as given in the supplement of paper PMC6555819.

Legend:
Assay in all cases: PBM binding z-score (relative to random genomic background probes); higher = stronger binding; sequences stand for … in GC…GCGATTGACAGCGTAGAATGAAGG
[1] = system: RARb homodimer (NR concentration 270 nM)
Outline: (§1)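 Ligand-free nuclear receptor dimers were applied to custom Agilent 4×180K protein-binding microarrays whose double-stranded probes carried direct-repeat seeds, single-nucleotide variants, half-site ablations and random human genomic background sequences in 34-nt variable regions. Incubation lasted 1 h. Binding z-scores were computed against the random background probes from regression-normalized fluorescence.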

[2] = system: RARg:RXRa (NR concentration 270 nM, RXRa partner concentration 90 nM)
Outline: as §1

[3] = system: RARg homodimer (NR concentration 270 nM)
Outline: as §1

[4] = system: RXRa DBDmut IVT, anti-RXR (DBD mutation: RXRa K156A/R161A, NR concentration 90 nM)
Outline: as §1

[5] = system: RXRa homodimer (NR concentration 180 nM)
Outline: as §1

[6] = system: THRa:RXRa (NR concentration 90 nM, RXRa partner concentration 90 nM)
Outline: as §1

[7] = system: THRa homodimer (NR concentration 90 nM)
Outline: as §1

[8] = system: VDR homodimer (NR concentration 270 nM)
Outline: as §1

Row | Sequence | PBM binding z-score [1] | PBM binding z-score [2] | PBM binding z-score [3] | PBM binding z-score [4] | PBM binding z-score [5] | PBM binding z-score [6] | PBM binding z-score [7] | PBM binding z-score [8]
1 | CATACAGGGTCAGCTTGGCCAGAGTAGGGACGGC | 3.06 | 4.12 | 4.29 | 1.58 | 4.13 | 2.85 | 0.515 | 0.849
2 | AGAATGAGGTTACCAAAGATCAGGTAAACGCTTG | 0.973 | 2.09 | 1.47 | 0.793 | 2.75 | 2.98 | 1.22 | 0.168
3 | TCATATAGGTTAACAGGTGAAAGTCCGTAAGTTA | 1.85 | 2.13 | 1.57 | 1.53 | 2.09 | 1.39 | 0.525 | 0.443
4 | ACAGACAGGTGAGTGCAGGTAACTCAGCTGGACG | -0.104 | 0.091 | 0.426 | 0.222 | 0.412 | 1.69 | -0.612 | 0.269
5 | AGCCAAAGTTCATCTAGGTAACGTAAGATATGCT | 4.1 | 5.56 | 5.88 | 4.5 | 4.72 | 3.15 | 0.256 | 5.28
6 | AGTCAAAGTTCCTCTAGGTAACGTAAGATATGCT | -0.0173 | 0.433 | 0.491 | 0.711 | 0.183 | 1.23 | -0.0927 | 0.297
7 | ATCTCTAGGTAAGACTCAGTTAAGTGAAGAACGC | 0.172 | 0.0663 | 0.313 | 0.443 | 0.197 | 0.607 | 0.783 | 0.377
8 | TCATATAGGCAAATGCTAGGTGAAAGTCCGATCT | 0.285 | 0.0737 | 0.0347 | 1.15 | 0.445 | 0.84 | 0.227 | -0.285
9 | GATACAGGATCAAGGCCAGAGTACGCGTATTGAT | 0.0211 | 0.189 | 0.325 | -0.499 | 0.195 | -0.265 | -0.214 | 0.147
10 | CGTCAAAGTTCAACTAAGGTAACGTGAAGCACGC | 4.14 | 6.07 | 6.8 | 4.62 | 5.49 | 5.14 | 1.68 | 3.84
11 | AGAATGAGGTTATACGTAGATTAGGGAAGAAAGT | 0.89 | 1.67 | 1.05 | 1.49 | 2.3 | 2.27 | 0.694 | 1.09
12 | CATACTGGGCCATCAGGTCATTGATATCAACGTT | 2.78 | 2.53 | 2.08 | 0.904 | 1.61 | 3.29 | 3.27 | 2.38
13 | ACAATTAGTTGACTTAGGGCAACCGATACGACGC | 1.03 | 0.677 | 0.936 | 0.628 | 0.455 | 1.37 | 0.444 | 0.709
14 | TCTAGTTGGTCCAAGGTCACACACTCGAAATGCG | 4.11 | 4.07 | 3.8 | 2.01 | 4.39 | 4.31 | 4.14 | 3.22
15 | GCAACTGGGGCATCAGCAGGTTACCATAACTTAA | 0.793 | 0.74 | 0.473 | 0.26 | 0.318 | 1.04 | 0.19 | -0.0433
16 | CCGACTGGGGCAGAAAGGTGACCATACCATCCGG | 1.8 | 0.634 | 0.776 | -0.975 | 0.533 | 0.282 | -0.472 | -0.595
17 | CCTACTGGGCCAAAGGTCATTGCTTCCAATGCTC | 4.58 | 5.56 | 4.3 | 1.36 | 5.91 | 3.37 | 0.719 | 2.42
18 | AGTCAAAGTTCATCTAGGTAAAGTAAGATATGCT | 3.76 | 5.67 | 6.09 | 4.8 | 5.07 | 3.07 | 0.199 | 5.29
19 | TCTTGTAGATCAAGCAGTTTAAGAAAGCCTGAGT | -0.362 | -0.283 | -0.421 | 0.644 | -0.114 | -0.266 | -0.588 | -0.00897
20 | GCGACTGGGGCATCAGCTGGTTACCATAACTTAA | 0.0831 | 0.0774 | 0.0488 | -0.446 | -0.273 | -0.306 | -0.655 | -0.58
21 | TATCCTAGGTCATGGGCCAGTATACCACGCGAAC | 3.35 | 4.47 | 5.04 | 0.933 | 3.99 | 3.54 | 2.41 | 1.05
22 | GGAACGAAGGCAAGTTGATAGCAGAGTTTGATGG | -0.711 | -0.376 | -0.138 | 0.098 | -0.667 | -0.824 | -1.3 | -0.0459
23 | CTCGAAATGTCGTGCTCAGGTGAGTATACCAAAC | 0.0938 | 0.145 | 0.0439 | 0.155 | -0.16 | 1.53 | 0.939 | 0.16
24 | TGAATGAGGTTATAAGGTCAGGGAACGTTGCAAA | 4 | 5.81 | 4.21 | 1.11 | 5.44 | 4.24 | 3.73 | 1.88
25 | CGTCCAAGGTCAATGCTAGGTCATTGAAAGCATT | 4.92 | 7.82 | 7 | 3.83 | 6 | 4.65 | 3.74 | 4.05
26 | ATATGTAGGTTAAGGGCCATTCAGGTTGGTTCGC | 1.36 | 0.896 | 1.04 | 0.622 | 1.21 | 1.17 | 0.32 | 1.15
27 | CAAACTAGGTCACGAAAGGTAAAAGTCGAATGAC | 3.34 | 5.16 | 5.56 | 2.02 | 4.2 | 4.18 | 1.49 | 0.85
28 | CCTACTGGGCCAAGGTCATTTATCAGTCAAAGCA | 3.46 | 3.47 | 2.79 | 1.61 | 3.07 | 3.27 | 2.44 | 3.42
29 | TAGCCTAGGTCATGCGGGCCAGTATTGTGTCGGC | 3.12 | 3.74 | 4.11 | 0.382 | 2.52 | 3.05 | 1.08 | 0.379
